Assay [1] deals with Cell division control protein 42 homolog (Homo sapiens) (UniProt P60953). Briefly: inhibition of fluorescent GTP binding to constitutively active Cdc42 – biochemical, multiplex bead flow cytometry, Bodipy-FL-GTP, dose response (AID 1333;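 active = fitted half-maximal concentration within the tested dose range, moderate curve steepness, a statistically real signal drop, and little compound fluorescence or tag-binding interference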).
The target is the same in assay [2]. Description: inhibition of fluorescent GTP binding to wildtype Cdc42 – biochemical, multiplex bead flow cytometry, Bodipy-FL-GTP, dose response (AID 1334;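 active = fitted half-maximal concentration within the tested range, moderate curve steepness, significant signal drop, and little compound fluorescence or bead-linkage interference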). Particulars: bead-based flow cytometry, Bodipy-FL-GTP binding to GST-Cdc42; at 100 µM (top of the series) unless noted.
The target in assay [3] is GTPase HRas (Homo sapiens) (UniProt P01112). Description: Ras wt fluorescent GTP loading blockade – biochemical, wildtype, multiplex bead flow cytometry, dose response (AID 1335). The following applies: bead-based flow cytometry, Bodipy-GTP binding to GST-Ras; at 100 µM (top of the series) unless noted.
GTPase HRas (Homo sapiens), sequence (P01112 whole entry, looked up): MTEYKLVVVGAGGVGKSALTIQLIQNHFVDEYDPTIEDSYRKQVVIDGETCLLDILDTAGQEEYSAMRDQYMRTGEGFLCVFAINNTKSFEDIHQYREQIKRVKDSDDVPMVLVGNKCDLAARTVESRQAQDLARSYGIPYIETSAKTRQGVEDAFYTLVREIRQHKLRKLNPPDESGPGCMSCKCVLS
Assay [4] concerns Ras-related protein Rab-7a (dog), GTP binding. Description: blockers of fluorescent GTP binding to Rab7 – biochemical, wildtype, multiplex bead flow cytometry, dose response (AID 1336; call rule not given here).
The target in assay [5] is Ras-related C3 botulinum toxin substrate 1 (Homo sapiens) (UniProt P63000). Description: inhibition of wildtype Rac1 nucleotide loading – biochemical, multiplex bead flow cytometry, dose response (AID 1340;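 active = dose curve with midpoint inside tested range, moderate steepness, plateau gap beyond fit error, low compound glow and bead-link interference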). Particulars: GST-Rac1 beads, Bodipy-FL-GTP binding; at 100 µM (top of the series) unless noted.
In assay [6] the target is GTPase HRas (Homo sapiens) (UniProt P01112). Description: blockade of GTP loading onto mutant Ras – biochemical, activated mutant, multiplex bead flow cytometry, dose response (AID 1341;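 active = dose-response curve with midpoint inside the tested range, moderate steepness, significant amplitude and little compound fluorescence or bead-attachment interference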;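 also: GST-tagged constitutively activated Ras mutant immobilized on beads and multiplexed with other GTPases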).

SMILES strings stand for the structures. For part of these data: Results with a measured potency or affinity are listed apart. Calls of active or inactive are those of the source.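 The calls were made as follows, unless noted: active = fitted half-maximal concentration within 10 nM to 100 µM, steepness 0.5 to 2, significant signal drop, low assay interference; inactive = the rest.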

Cell division control protein 42 homolog (Homo sapiens), sequence (P60953 whole entry, looked up): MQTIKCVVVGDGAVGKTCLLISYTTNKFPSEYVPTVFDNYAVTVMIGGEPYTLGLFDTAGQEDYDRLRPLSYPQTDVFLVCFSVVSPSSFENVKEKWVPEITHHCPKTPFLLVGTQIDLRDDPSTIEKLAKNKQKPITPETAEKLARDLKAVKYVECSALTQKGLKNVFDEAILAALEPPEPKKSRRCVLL

Regarding `COc1ccccc1OCCn1cc(C(=O)O)c2cc(Cl)ccc21`, the result in assay [1], in assay [4] and in assay [6] was inactive. The molecule also displayed a fluorescence, percent of control (lower = inhibition) in assay [2] of 55.3%. For the same molecule, the GTP binding, percent of control in assay [3] is 204%. The same molecule yielded a GTP binding signal, raw median fluorescence (lower = inhibition) (MCF (arbitrary fluorescence units)) in assay [5] of 57.7.

`Cc1cc2ccccn2c1C(=O)c1cccc([N+](=O)[O-])c1`: the molecule was called inactive in assay [1], in assay [4] and in assay [6]. The molecule further registered a fluorescence, percent of control (lower = inhibition) in assay [2] of 34%. In addition, the GTP binding, percent of control in assay [3] was 81.2%. The molecule further had a GTP binding signal, raw median fluorescence (lower = inhibition) (MCF (arbitrary fluorescence units)) in assay [5] of 250.

As for `Cc1ccc(C(C)C)c(OCCSc2nc3ccccc3n2CC(=O)O)c1`, the molecule was called inactive in assay [1], in assay [4] and in assay [6]. For the same molecule, the fluorescence, percent of control (lower = inhibition) in assay [2] stood at 56.7%. The GTP binding, percent of control in assay [3] was 86.4%. Moreover, the GTP binding signal, raw median fluorescence (lower = inhibition) (MCF (arbitrary fluorescence units)) in assay [5] stood at 32.1.

As to `Cc1ccc(C(=O)Nn2c(O)c(C=C3N=c4ccccc4=N3)sc2=S)cc1`, the call in assay [1], in assay [4] and in assay [6] was inactive. The molecule further had a fluorescence, percent of control (lower = inhibition) in assay [2] of 47.7%. In assay [3], the GTP binding, percent of control turned out to be 50.4%. Further, the GTP binding signal, raw median fluorescence (lower = inhibition) (MCF (arbitrary fluorescence units)) in assay [5] is 129.

In the case of `O=C(N/N=C/c1ccc(-c2ccccc2[N+](=O)[O-])o1)c1cncc(Br)c1`, the call in assay [1], in assay [4] and in assay [6] was inactive. Besides, in assay [2], the fluorescence, percent of control (lower = inhibition) came to 44.2%. The molecule also gave a GTP binding, percent of control in assay [3] of 55.2%. Further, the GTP binding signal, raw median fluorescence (lower = inhibition) (MCF (arbitrary fluorescence units)) in assay [5] came to 150.

With `COc1ccc(CN2C(=O)/C(=C/c3ccc(-c4ccc(Cl)c(C(=O)O)c4)o3)SC2=S)cc1`, the outcome in assay [1], in assay [4] and in assay [6] was inactive. In addition, in assay [2], the fluorescence, percent of control (lower = inhibition) was 32.2%. The GTP binding, percent of control in assay [3] was 56%. In assay [5], the GTP binding signal, raw median fluorescence (lower = inhibition) (MCF (arbitrary fluorescence units)) amounted to 142.

In the case of `NC(=O)COC(=O)c1cccc2c1-c1ccccc1C2=O`, the molecule was classed as inactive in assay [1], in assay [4] and in assay [6]. This molecule showed a fluorescence, percent of control (lower = inhibition) in assay [2] of 33.4%. The GTP binding, percent of control in assay [3] is 75%. In assay [5], this molecule displayed a GTP binding signal, raw median fluorescence (lower = inhibition) (MCF (arbitrary fluorescence units)) of 176.

In the case of `COc1ccc2c(c1)c(C(=O)O)cn2CCOc1ccccc1C`, the result in assay [1], in assay [4] and in assay [6] was inactive. In assay [2], this molecule displayed a fluorescence, percent of control (lower = inhibition) of 61.2%. The molecule also returned a GTP binding, percent of control in assay [3] of 204%. In addition, the GTP binding signal, raw median fluorescence (lower = inhibition) (MCF (arbitrary fluorescence units)) in assay [5] was 59.4.

Turning to `COc1ccc(CNc2ccccc2C(=O)O)cc1`, the call in assay [1], in assay [4] and in assay [6] was inactive. This molecule also registered a fluorescence, percent of control (lower = inhibition) in assay [2] of 75.9%. Also, the GTP binding, percent of control in assay [3] turned out to be 93.4%. In assay [5], this molecule had a GTP binding signal, raw median fluorescence (lower = inhibition) (MCF (arbitrary fluorescence units)) of 44.1.

As for `Cc1cc(C)cc(Nc2cc(C(=O)O)c3ccccc3n2)c1`, the molecule was classed as inactive in assay [1], in assay [4] and in assay [6]. Also, in assay [2], the fluorescence, percent of control (lower = inhibition) worked out at 58.9%. Moreover, in assay [3], the GTP binding, percent of control was 80.4%. The GTP binding signal, raw median fluorescence (lower = inhibition) (MCF (arbitrary fluorescence units)) in assay [5] is 30.7.

As for `COc1ccccc1C(=O)Nc1nc(-c2ccc3c(c2)OCCO3)cs1`, the molecule was classed as inactive in assay [1], in assay [4] and in assay [6]. This molecule displayed a fluorescence, percent of control (lower = inhibition) in assay [2] of 28.6%. In addition, the GTP binding, percent of control in assay [3] was determined as 77%. The same molecule gave a GTP binding signal, raw median fluorescence (lower = inhibition) (MCF (arbitrary fluorescence units)) in assay [5] of 216.

Turning to `Cc1ccc([N+](=O)[O-])cc1-c1ccc(/C=C(\C#N)c2[nH]nc(N)c2C#N)o1`, the call in assay [1], in assay [4] and in assay [6] was inactive. Also, in assay [2], the fluorescence, percent of control (lower = inhibition) was 32.4%. The GTP binding, percent of control in assay [3] was found to be 72.8%. For the same molecule, in assay [5], the GTP binding signal, raw median fluorescence (lower = inhibition) (MCF (arbitrary fluorescence units)) came to 221.

Consider `Cc1ccccc1CSCc1ccc(C(=O)O)o1`, for which the outcome in assay [1], in assay [4] and in assay [6] was inactive. Further, the fluorescence, percent of control (lower = inhibition) in assay [2] is 61.3%. Besides, the GTP binding, percent of control in assay [3] stood at 89.8%. In assay [5], this molecule had a GTP binding signal, raw median fluorescence (lower = inhibition) (MCF (arbitrary fluorescence units)) of 30.2.

For the molecule `COc1cc2[nH]c(=S)nc(Nc3ccc(NC(C)=O)cc3)c2cc1OC`, the outcome in assay [1], in assay [4] and in assay [6] was inactive. Moreover, in assay [2], the fluorescence, percent of control (lower = inhibition) stood at 23.4%. For the same molecule, the GTP binding, percent of control in assay [3] came out at 52.2%. The molecule further returned a GTP binding signal, raw median fluorescence (lower = inhibition) (MCF (arbitrary fluorescence units)) in assay [5] of 118.

For `COc1ccc(CC2(CO)CCN(S(=O)(=O)c3sccc3C)CC2)cc1`, the molecule was called inactive in assay [1], in assay [4] and in assay [6]. Also, the fluorescence, percent of control (lower = inhibition) in assay [2] was 35.4%. In assay [3], this molecule came in with a GTP binding, percent of control of 82.2%. The molecule also had a GTP binding signal, raw median fluorescence (lower = inhibition) (MCF (arbitrary fluorescence units)) in assay [5] of 273.

(Values after PubChem BioAssay.)
